Results: PubChem BioAssay (NCATS)
Results filed as inconclusive are left out. Activity calls are given as the source filed them. Unless noted, calls come from the whole dose curve; as a rule, active = well fitted curve in either direction with a large enough effect (not every such curve was filed as active); inconclusive = small, poorly fitted or top-dose-only effect, or another doubt; inactive = flat fitted curve, though single readings scatter.

How the values were obtained:
[1] = AP1 Signaling Pathway (AID 357);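 note: ME-180 reporter cells stimulated with EGF at its EC50 level; % is set by controls: 0 for no effect and ±100 for the full control effect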
Method in brief: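 Cells are seeded overnight, exposed to compound titrations and an EC50 level of EGF for 5 hours at 37 °C, then loaded with CCF4 dye for 2.5 hours. Beta-lactamase activity under the AP-1 element is read as a blue/green ratio.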

[2] = NFAT Signaling Pathway (AID 444); details: Jurkat NFAT-bla M1, carbachol, beta-lactamase ratio, 5 h; at 17.2 µM (top of the series) unless noted;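 note: carbachol stimulus at about its EC50 of 1 µM final; % is set by controls: 0 for no effect and ±100 for the full control effect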
Method in brief: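 Jurkat cells with NFAT-driven β-lactamase reporter and co-expressed M1 receptor, stimulated with carbachol (final 1 uM, ~EC50), compound titration, 5 h at 37 °C. CCF4 loaded 1 h at RT; 460/530 nm ratio gave %activity and AC50.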

[3] = Stat Signaling Pathway (AID 446);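 note: ME-180 cervical cancer cells given 40 pM IL-6 alongside compound; SIE-controlled beta-lactamase reporter measured as 460/530 nm FRET emission ratio; % is set by controls: 0 for no effect and ±100 for the full control effect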
Method in brief: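 FRET read-out (405 nm excitation, 460/530 nm emission) of a beta-lactamase reporter under a STAT-inducible element in ME-180 cervical carcinoma cells. Cells with compound receive 40 pM IL-6 for 5 h. Values are normalised to AC90 stimulation and AC90 JAK-inhibitor controls.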

[4] = molecular target: Glucocorticoid receptor (Homo sapiens) (UniProt P04150); test: GR-GFP Redistribution (AID 450;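 active = compounds whose dose series gives a full or clear partial fitted curve of increased nuclear translocation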; note: potency is the fitted concentration of half-maximal effect); details: U2OS GR-GFP nuclear translocation, laser cytometry, 2 h
[5] = molecular target: Glucocorticoid receptor (Homo sapiens) (UniProt P04150); test: GR-EFC Redistribution (AID 451; calls by dose curve; note: potency is the fitted concentration of half-maximal effect); details: CHO-K1 GR-EFC translocation, beta-gal luminescence, 2 h
Method in brief: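 CHO-K1 cells expressing nuclear EA and GR-ED fragments of b-gal; compounds titrated up to 46 uM final, 2 h at 37 C. GR nuclear translocation read as complemented b-gal luminescence after 1 h RT detection.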

[6] = molecular target: Mitogen-activated protein kinase 10 (Mus musculus) (UniProt Q61831); test: JNK3 AlphaScreen Assay (AID 530);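 note: kinase came from lysate of stimulated human HepG2 cells; signal reports phosphorylation of biotinylated GST-cJun 1-79 at Ser73 with 10 µM ATP; % is set by controls: 0 for no effect and ±100 for the full control effect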
Method in brief: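 Activity was read by AlphaScreen after JNK3-containing HepG2 lysate (cytokine pre-activated) phosphorylated biotinylated GST-cJun with 10 uM ATP at room temperature. Phospho-Ser73 cJun antibody with Protein-A acceptor beads provided detection.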

[7] = molecular target: 3',5'-cyclic-AMP phosphodiesterase 4B (Homo sapiens) (UniProt Q07343); test: qHTS Assay for Inhibitors of PDE-IV (AID 607; active = well fitted activation curve with a large enough effect in the main read-out, with a control signal flat, not every such curve was filed as active; note: % of control where 0% means no effect)
Method in brief: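 Cell-based read-out of cAMP via a modified cyclic nucleotide-gated channel and membrane potential dye (535/590 nm) in HEK293 cells expressing PDE4 endogenously. Compounds tested up to 22.9 uM final; 100 uM RO 20-1724 reference.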

[8] = qHTS Assay for Lipid Storage Modulators (AID 1519; calls by dose curve); details: Drosophila S3 cells, BODIPY lipid droplet/cell ratio, laser cytometry, cells loaded with oleic acid; for activity change, negative = inhibition: at 25.7 µM (top of the series)
Method in brief: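 Cells seeded at 5,000 per well were treated with compounds over a concentration series and loaded with oleic acid (400 uM, as added). Lipid droplet fluorescence (488 nm excitation, 500-530 nm channel) was read by laser-scanning cytometry and normalized to 20 uM Triacsin C.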

[9] = molecular target: Ubiquitin carboxyl-terminal hydrolase 1 (Homo sapiens) (UniProt O94782); test: Inhibitors of USP1/UAF1: Pilot qHTS (AID 504865; active = well fitted curve in the direction sought with a large enough effect; an effect the other way counts as inactive or inconclusive;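 note: rhodamine fluorescence freed from ubiquitin-rhodamine substrate followed over time; top concentration of the series differs between compounds; % is set by controls: 0 for no effect and ±100 for the full control effect; nearly all actives have a fitted effect of over 35% in size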)
Method in brief: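 Kinetic fluorescence assay: 1nM USP1/UAF1, 15 min compound preincubation, then 150nM Ub-Rho; 480/540 nm.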

[10] = molecular target: Luciferin 4-monooxygenase (Photinus pyralis) (UniProt P08659); test: Biochemical firefly luciferase enzyme assay for NPC (AID 624030; active = well fitted curve in the direction sought with a large enough effect; an effect the other way counts as inactive or inconclusive;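 note: purified P. pyralis luciferase at 10 nM with luciferin and ATP substrate; 0% = DMSO and -100% = full luciferase inhibition by PTC124 control; nearly all actives have a fitted effect of over 70% in size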)
Method in brief: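 Purified P. pyralis luciferase at 10 nM in 50 mM Tris Acetate (final), luminescence read within 5 minutes of enzyme addition to compounds. Activity normalised to PTC124 versus DMSO; concentration-response curves classed by r2, magnitude and activity.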

[11] = S16 Schwann cell viability assay (CellTiter-Glo assay) (AID 624031; active = well fitted curve in the direction sought with a large enough effect; an effect the other way counts as inactive or inconclusive;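 note: native untransfected S16 rat Schwann cells; cellular ATP luminescence as a viability measure; plate controls were DMSO-treated cells for no effect and cell-free wells for full effect; nearly all actives have a fitted effect of over 70% in size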)
Method in brief: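 Parental S16 cells, 24 h compound, 37 °C. ATP-luminescence viability; DMSO = 0% activity, empty wells as reference; curves classified by fit quality and efficacy.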

CP191 = test: qHTS profiling for inhibitors of Plasmodium falciparum proliferation (AID 504749; active = well fitted curve in the direction sought with a large enough effect; an effect the other way counts as inactive or inconclusive;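 note: 0% = DMSO vehicle and full inhibition = artemisinin control; nearly all actives have a fitted effect of over 60% in size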); details: P. falciparum in erythrocytes, SYBR Green DNA, 72 h; series mostly up to 12.8 µM
Method in brief: (§1)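 Each compound contacts P. falciparum-infected red blood cells for 72 h at 37 C; lysis buffer (Tris, EDTA, saponin, Triton X, SYBR Green I) is added and fluorescence measured next morning; values normalized to controls.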

CP247 = test: as above; details: P. falciparum in erythrocytes, SYBR Green DNA, 72 h; series mostly up to 12.8 µM
Method in brief: as §1

CP250 = test: as above; details: P. falciparum in erythrocytes, SYBR Green DNA, 72 h; series mostly up to 12.8 µM
Method in brief: as §1

CP256 = test: as above; details: P. falciparum in erythrocytes, SYBR Green DNA, 72 h; series mostly up to 12.8 µM
Method in brief: as §1

FAB9 = test: as above; details: P. falciparum in erythrocytes, SYBR Green DNA, 72 h; series mostly up to 12.8 µM
Method in brief: as §1

JCK = test: as above; details: P. falciparum in erythrocytes, SYBR Green DNA, 72 h; series mostly up to 12.8 µM
Method in brief: as §1

PC49 = test: as above; details: P. falciparum in erythrocytes, SYBR Green DNA, 72 h; series mostly up to 12.8 µM
Method in brief: as §1

[12] = as above; details: P. falciparum in erythrocytes, SYBR Green DNA, 72 h; at 12.8 µM (top of the series); parasite line A
Method in brief: as §1

C2A = test: as above; details: P. falciparum in erythrocytes, SYBR Green DNA, 72 h; series mostly up to 12.8 µM
Method in brief: as §1

[13] = measured here: cell count channel max response
[14] = measured here: lipid channel max response

Sequence of 3',5'-cyclic-AMP phosphodiesterase 4B (Homo sapiens) (Q07343 whole entry, looked up): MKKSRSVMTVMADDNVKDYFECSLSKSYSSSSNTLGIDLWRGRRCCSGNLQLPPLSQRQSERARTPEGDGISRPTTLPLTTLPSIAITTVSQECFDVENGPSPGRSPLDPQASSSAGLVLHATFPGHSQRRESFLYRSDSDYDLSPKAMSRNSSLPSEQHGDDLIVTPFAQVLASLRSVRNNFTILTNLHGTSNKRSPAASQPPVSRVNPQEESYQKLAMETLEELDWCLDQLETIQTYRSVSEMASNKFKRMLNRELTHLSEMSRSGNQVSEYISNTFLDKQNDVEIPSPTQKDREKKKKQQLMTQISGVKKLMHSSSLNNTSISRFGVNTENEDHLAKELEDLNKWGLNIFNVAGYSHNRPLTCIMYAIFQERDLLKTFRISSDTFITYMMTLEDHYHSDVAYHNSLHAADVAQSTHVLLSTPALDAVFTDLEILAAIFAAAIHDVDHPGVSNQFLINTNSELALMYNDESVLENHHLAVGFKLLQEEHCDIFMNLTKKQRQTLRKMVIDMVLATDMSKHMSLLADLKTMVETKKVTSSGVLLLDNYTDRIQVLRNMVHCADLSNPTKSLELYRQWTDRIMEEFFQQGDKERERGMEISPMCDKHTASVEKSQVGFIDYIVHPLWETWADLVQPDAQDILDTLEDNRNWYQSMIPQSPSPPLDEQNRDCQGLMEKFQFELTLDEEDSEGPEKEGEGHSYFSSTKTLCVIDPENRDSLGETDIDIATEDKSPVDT
Sequence of Ubiquitin carboxyl-terminal hydrolase 1 (Homo sapiens) (O94782 whole entry, looked up): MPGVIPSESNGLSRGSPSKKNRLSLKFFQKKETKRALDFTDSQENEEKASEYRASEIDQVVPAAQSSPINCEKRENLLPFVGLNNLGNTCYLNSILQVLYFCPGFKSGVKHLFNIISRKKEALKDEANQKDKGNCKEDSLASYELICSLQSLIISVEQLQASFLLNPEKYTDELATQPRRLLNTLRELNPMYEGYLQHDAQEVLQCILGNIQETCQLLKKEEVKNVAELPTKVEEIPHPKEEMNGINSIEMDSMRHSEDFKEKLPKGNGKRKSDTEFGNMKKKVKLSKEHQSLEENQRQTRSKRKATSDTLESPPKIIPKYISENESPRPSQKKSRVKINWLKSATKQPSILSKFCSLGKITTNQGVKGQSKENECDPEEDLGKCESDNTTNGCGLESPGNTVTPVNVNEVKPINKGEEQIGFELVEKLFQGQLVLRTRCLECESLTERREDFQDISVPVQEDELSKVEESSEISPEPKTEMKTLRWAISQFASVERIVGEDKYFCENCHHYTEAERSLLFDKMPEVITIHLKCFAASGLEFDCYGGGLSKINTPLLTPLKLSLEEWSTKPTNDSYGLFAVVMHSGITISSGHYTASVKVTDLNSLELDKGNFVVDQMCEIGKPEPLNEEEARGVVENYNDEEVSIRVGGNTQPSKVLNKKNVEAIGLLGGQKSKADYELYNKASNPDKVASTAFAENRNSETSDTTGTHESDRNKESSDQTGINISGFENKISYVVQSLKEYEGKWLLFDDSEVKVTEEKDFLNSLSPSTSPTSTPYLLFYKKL
Sequence of Glucocorticoid receptor (Homo sapiens) (P04150 whole entry, looked up, the tested form may be a part): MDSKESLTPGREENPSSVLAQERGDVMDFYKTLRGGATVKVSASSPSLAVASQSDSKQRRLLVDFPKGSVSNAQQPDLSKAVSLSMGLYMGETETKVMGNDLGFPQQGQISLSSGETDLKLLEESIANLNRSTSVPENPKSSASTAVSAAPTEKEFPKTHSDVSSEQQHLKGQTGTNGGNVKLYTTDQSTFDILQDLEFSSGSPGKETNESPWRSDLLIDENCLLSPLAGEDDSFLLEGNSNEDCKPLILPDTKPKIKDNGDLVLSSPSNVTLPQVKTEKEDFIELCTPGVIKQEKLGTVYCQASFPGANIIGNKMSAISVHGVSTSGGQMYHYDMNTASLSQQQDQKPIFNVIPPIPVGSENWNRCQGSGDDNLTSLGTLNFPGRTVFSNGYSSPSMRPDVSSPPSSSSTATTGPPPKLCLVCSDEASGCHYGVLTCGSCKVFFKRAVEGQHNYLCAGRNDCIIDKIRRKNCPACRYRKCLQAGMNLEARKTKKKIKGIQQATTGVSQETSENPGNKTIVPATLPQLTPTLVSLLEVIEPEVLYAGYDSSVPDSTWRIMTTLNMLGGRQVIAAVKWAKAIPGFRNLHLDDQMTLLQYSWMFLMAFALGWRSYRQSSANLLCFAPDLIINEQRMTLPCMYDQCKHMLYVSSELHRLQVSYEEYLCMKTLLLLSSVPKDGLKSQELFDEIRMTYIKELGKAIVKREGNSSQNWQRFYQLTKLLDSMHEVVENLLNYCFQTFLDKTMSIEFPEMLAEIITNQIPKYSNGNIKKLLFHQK
Sequence of Luciferin 4-monooxygenase (Photinus pyralis) (P08659 whole entry, looked up): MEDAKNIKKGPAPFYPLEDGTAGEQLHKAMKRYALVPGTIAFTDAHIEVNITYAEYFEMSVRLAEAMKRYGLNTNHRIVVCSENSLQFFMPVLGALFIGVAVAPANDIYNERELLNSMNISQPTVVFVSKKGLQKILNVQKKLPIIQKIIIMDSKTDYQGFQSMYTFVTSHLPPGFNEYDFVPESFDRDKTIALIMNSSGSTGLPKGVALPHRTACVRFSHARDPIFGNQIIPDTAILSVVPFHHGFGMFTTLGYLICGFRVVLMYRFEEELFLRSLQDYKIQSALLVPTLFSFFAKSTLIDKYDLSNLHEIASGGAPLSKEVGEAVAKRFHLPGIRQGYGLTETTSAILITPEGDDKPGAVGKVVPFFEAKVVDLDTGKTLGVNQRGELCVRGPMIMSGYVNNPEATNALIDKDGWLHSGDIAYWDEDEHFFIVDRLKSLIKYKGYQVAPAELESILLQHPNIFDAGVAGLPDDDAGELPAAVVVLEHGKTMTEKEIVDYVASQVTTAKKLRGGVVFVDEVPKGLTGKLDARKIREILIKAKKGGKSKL

Cc1ccccc1OC[C@H](O)CO
inactive: outcome [1] | activity change, negative = inhibition [2] 11.2% | outcome [3] | Potency [4] > 20.6 µM | Potency [5] > 20.6 µM | Potency [6] | outcome [7] | activity change, negative = inhibition [8] -0.676% | Potency [9]
-5.46%: max response [8, 14]
-3.4%: max response [8, 13]

C[N+](C)(CCCOc1ccccc1)c1ccccc1
0.349%: max response [8, 13]
5.95%: max response [8, 14]
inactive: outcome [1] | activity change, negative = inhibition [2] -17.9% | outcome [3] | Potency [4] > 20.6 µM | Potency [5] > 20.6 µM | Potency [6] | outcome [7] | activity change, negative = inhibition [8] 3.08% | Potency [9]

C=C1c2c(Cl)ccc(O)c2C(O)=C2C(=O)[C@@]3(O)C(O)=C(C(N)=O)C(=O)[C@@H](N(C)C)[C@@H]3[C@@H](O)[C@H]12
inactive: outcome [1] | activity change, negative = inhibition [2] -26.3% | outcome [3] | Potency [5] > 20.6 µM | Potency [6] | outcome [7] | activity change, negative = inhibition [8] 1.11% | Potency [10] | outcome [11] | Potency (CP191) | Potency (CP247) | Potency (CP250) | Potency (CP256) | Potency (FAB9) | Potency (JCK) | Potency (PC49)
-8.74%: max response [8, 14]
-8.18%: max response [8, 13]

C=C1CC23C[C@H]4[C@@H]5[C@@]6(C)C[C@H](OC(=O)c7ccccc7)[C@@H](OC(C)=O)[C@]57[C@@H]2[C@@H](OC(C)=O)[C@H]1[C@@H](O)[C@H]3[C@H]7N4C6
inactive: outcome [1] | activity change, negative = inhibition [2] -10.3% | outcome [3] | Potency [4] > 20.6 µM | Potency [5] > 20.6 µM | Potency [6] | outcome [7] | activity change, negative = inhibition [8] -1.43%
-3.09%: max response [8, 13]
-1.64%: max response [8, 14]

COC(=O)[C@@H]1[C@@H]2C[C@H]3c4[nH]c5cc(OC)ccc5c4CCN3C[C@@H]2C[C@H](OC(=O)c2cc(OC)c(OC)c(OC)c2)[C@H]1OC
inactive: outcome [1] | activity change, negative = inhibition [2] -10.5% | outcome [3] | Potency [4] > 20.6 µM | Potency [5] > 20.6 µM | Potency [6] | outcome [7] | activity change, negative = inhibition [8] -6.07%
-5.3%: max response [8, 13]
-12.8%: max response [8, 14]

CCCC(=O)Nc1ncnc2c1ncn2[C@@H]1O[C@H]2COP(=O)(O)O[C@@H]2[C@@H]1OC(=O)CCC
-4.54%: max response [8, 14]
inactive: outcome [1] | activity change, negative = inhibition [2] 16.7% | outcome [3] | Potency [4] > 20.6 µM | Potency [5] > 20.6 µM | outcome [7] | activity change, negative = inhibition [8] -1.42% | Potency [9]
-2.67%: max response [8, 13]

CO[C@H]1[C@H](O[C@H]2O[C@@H](C)[C@@H](O[C@@H]3C[C@](C)(O)[C@H](O)[C@H](C)O3)[C@@H](N(C)C)[C@@H]2O)[C@@H](CC=O)C[C@@H](C)[C@@H](O[C@H]2CC[C@H](N(C)C)[C@H](C)O2)/C=C\C=C/C[C@@H](C)OC(=O)C[C@H]1O
inactive: outcome [1] | activity change, negative = inhibition [2] 7.86% | outcome [3] | Potency [5] > 20.6 µM | Potency [6] | outcome [7] | activity change, negative = inhibition [8] -1.68% | Potency [9] | Potency [10] | outcome [11] | activity, negative = inhibition [12] -18% | Potency (C2A) | Potency (CP191) | Potency (CP247) | Potency (CP250) | Potency (FAB9) | Potency (JCK) | Potency (PC49)
-9.34%: max response [8, 13]
-16.8%: max response [8, 14]
